This note sets out measurements from PubChem BioAssay (NCATS).

Where “and” joins values, the source holds several entries; their conditions need not be identical. Identical values can stand only once. Inconclusive results are not listed. Calls of active or inactive are those of the source. Unless noted, calls come from the whole dose curve; as a rule, active = well fitted curve in the direction sought with a large enough effect; inconclusive = small, poorly fitted or top-dose-only effect, or another doubt; inactive = no such curve, though single readings can be large; an effect the other way counts as inactive or inconclusive.

Experiment [1] can be described thus: Cell Viability - LYMP2-001 (AID 921).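 Note: series mostly up to about 92 µM; 0% = DMSO only and full inhibition = tetraoctylammonium bromide control wells; nearly all actives have a fitted effect of over 70% in size.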 An outline of the steps: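 Cellular ATP loss read by luciferase luminescence after 24 h compound exposure at 37 C in complete medium. LYMP2-001 lymphoblastoid cells, 2500/well; qHTS concentration-response data fitted with Hill equation for AC50.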
Experiment [2] is described as follows: MultiTox-Fluor Cytotoxicity Assay - LYMP1-002 - Dead Cells (AID 960).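 Note: cells exposed to compound for 16 h at 37 °C; 0% = DMSO and 100% = tetraoctylammonium bromide; nearly all actives have a fitted effect of over 60% in size.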 An outline of the steps: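 Concentration-dependent increases in membrane-leaked protease activity are quantified in LYMP1-002 cells after 16 hr treatment; values are normalized against DMSO and tetraoctylammonium bromide (15 uM) controls and AC50 derived by Hill modeling.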
Experiment [3] in a line: Cell Viability - LYMP2-005 (AID 967).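 Note: series mostly up to about 92 µM; plate controls were DMSO only for no effect and 92 µM tetraoctylammonium bromide control for full effect.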 A digest of the protocol: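 LYMP2-005 human lymphoblastoid cells (2500/well) were treated with compounds for 24 h at 37 C. Intracellular ATP was then measured by CellTiter-Glo luminescence after 30 min at room temperature. AC50 values came from Hill-equation fits of qHTS concentration-response data.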
The nature of experiment [4]: Cell Viability - LYMP2-011 (AID 969).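 Note: cells exposed to compound for 24 hours; 0% = DMSO only and full inhibition = 92 µM tetraoctylammonium bromide; nearly all actives have a fitted effect of over 60% in size.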 A digest of the protocol:
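Cells seeded at 2500 per well rest 5 hr before compound addition, then incubate 24 hr at 37 C. CellTiter-Glo reagent is added for 30 min at room temperature before luminescence detection.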

Experiment [5] can be described thus: Cell Viability - LYMP2-013 (AID 970).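 Note: series mostly up to about 92 µM; 0% = DMSO only and full inhibition = tetraoctylammonium bromide control; nearly all actives have a fitted effect of over 55% in size.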 An outline of the steps:
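In complete culture medium, human lymphoblastoid cells were dosed for 24 hr at 37 C, with tetraoctylammonium bromide (6.4pM to 92 uM) as positive control. Viability reflects luciferase-based ATP signal; AC50 derived from concentration-response curves.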

Experiment [6] in a line: Cell Viability - LYMP2-017 (AID 972).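 Note: series mostly up to about 92 µM; cells exposed to compound for 24 hours at 37 °C; % is set by controls: 0 for no effect and ±100 for the full control effect; nearly all actives have a fitted effect of over 55% in size.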 A digest of the protocol:
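In this qHTS format, lymphoblastoid cells in complete medium receive test compound for a day at 37 C before ATP content is quantified by luciferase luminescence. Reported AC50 figures come from standard Hill-equation curve fitting.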

Experiment [7] can be described thus: Cell Viability - LYMP2-023 (AID 975).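 Note: cellular ATP measured by luciferase luminescence as viability proxy; series mostly up to about 92 µM; cells exposed to compound for 24 hours at 37 °C; plate controls were DMSO only for no effect and 92 µM tetraoctylammonium bromide control for full effect; nearly all actives have a fitted effect of over 55% in size.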 An outline of the steps: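 In this qHTS, ATP-based luciferase luminescence (CellTiter-Glo) is quantified in human lymphoblastoid cells after 24 hr compound treatment at 37 C; tetraoctylammonium bromide serves as positive control. Concentration-response curves are Hill-fitted to give AC50.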
Experiment [8] is described as follows: Cell Viability - LYMP2-002 (AID 977).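 Note: series mostly up to about 92 µM; plate controls were DMSO only for no effect and 92 µM tetraoctylammonium bromide for full effect.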 An outline of the steps:
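In this qHTS viability screen, 2500 human lymphoblastoid cells per well receive compound for 24 hr at 37 C, and luciferase-based ATP luminescence gives the viability signal. Tetraoctylammonium bromide serves as positive control.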

The nature of experiment [9]: Cell Viability - LYMP2-007 (AID 979).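 Note: cells exposed to compound for 24 h before reading; 0% = DMSO only and the negative end = 92 µM tetraoctylammonium bromide; nearly all actives have a fitted effect of over 60% in size.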 A digest of the protocol: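 Measured via luciferase-based ATP quantitation: lymphoblastoid cells, 24 hr compound exposure at 37 C, AC50 from Hill fits.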
A short description of experiment [10]: Cell Viability - LYMP2-014 (AID 983).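 Note: series mostly up to about 92 µM; plate controls were DMSO only for no effect and 92 µM tetraoctylammonium bromide for full effect; nearly all actives have a fitted effect of over 50% in size.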 A digest of the protocol: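 Quantitative HTS in lymphoblastoid cells: 24 hr compound exposure, then CellTiter-Glo ATP luminescence. Positive control was tetraoctylammonium bromide, 6.4pM to 92 uM.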
Experiment [11] is described as follows: Cell Viability - LYMP2-016 (AID 984).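 Note: cells exposed to compound for 24 hours at 37 °C; % is set by controls: 0 for no effect and ±100 for the full control effect; nearly all actives have a fitted effect of over 55% in size.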 A digest of the protocol: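 Cytotoxicity was scored by luminescent ATP content (CellTiter-Glo) after 24 h compound exposure at 37 C of a human lymphoblastoid line at 2500 cells/well. Concentration-response data were fitted to the Hill equation for AC50.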
Experiment [12] is described as follows: Cell Viability - LYMP2-018 (AID 985).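 Note: plate controls were DMSO only for no effect and tetraoctylammonium bromide at 92 µM for full effect; nearly all actives have a fitted effect of over 50% in size.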 An outline of the steps:
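In this qHTS viability assay, cells are treated for 24 hr and cellular ATP is quantified by luciferase-based luminescence, with tetraoctylammonium bromide as positive control.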

Experiment [13] in a line: Cell Viability - LYMP2-020 (AID 986). A digest of the protocol:
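Cells at 2500 per well receive a 24 hr compound exposure at 37 C. Viability is measured as ATP-dependent luciferase luminescence, with AC50 modeled from qHTS concentration-response curves.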

Experiment [14] can be described thus: Cell Viability - LYMP2-022 (AID 987). An outline of the steps: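 In this qHTS cytotoxicity screen, compound titrations were incubated 24 hr at 37 C with human lymphoblastoid cells in complete medium. Luciferase-based ATP luminescence provided the viability signal.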
Experiment [15] is described as follows: Cell Viability - LYMP2-024 (AID 988).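 Note: plate controls were DMSO only for no effect and 92 µM tetraoctylammonium bromide for full effect; nearly all actives have a fitted effect of over 60% in size.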 A digest of the protocol: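 Cells at 2500 per well received compound for 24 hr after a 5 hr settling period. Viability was scored by CellTiter-Glo luminescence, with AC50 from Hill fits.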
Experiment [16] has as its target Retinoic acid receptor RXR-alpha (Homo sapiens) (UniProt P19793). In words: qHTS assay for small molecule agonists of retinoid X receptor alpha signaling (AID 588544; calls by dose curve;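 note: 0% = DMSO basal wells and 100% = reference agonist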).
Experiment [17] can be described thus: qHTS assay for small molecule antagonists of retinoid X receptor alpha signaling (AID 588546; active = well fitted inhibition curve with a large enough effect in the signal ratio, with a control signal flat, not every such curve was filed as active; the % refers to the signal ratio;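 note: cells stimulated with 9-cis-retinoic acid as agonist; % is set by controls: 0 for no effect and ±100 for the full control effect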). The conditions noted are these: HEK293T RXRa-UAS-bla, beta-lactamase ratio, antagonist mode; measured here: W530 green channel, cytotoxicity proxy. An outline of the steps:
(§1)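 Beta-lactamase reporter inhibition, read as CCF4 fluorescence ratio (ex 405, em 460/530 nm) after 2 h at RT. HEK293T UAS-bla cells, 2500/well, were stimulated with 9-cis-RA at 500 or 100 nM final alongside test compound for 18 h at 37 C.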
In general terms: qHTS replaces the single test concentration by a dilution series.

The target of experiment [18] is Retinoic acid receptor RXR-alpha (Homo sapiens) (UniProt P19793). The experiment is described as above. To be noted: HEK293T RXRa-UAS-bla, beta-lactamase ratio, antagonist mode. An outline of the steps: as §1
A short description of experiment [19]: qHTS assay for small molecule disruptors of the mitochondrial membrane potential - 1 hr assay (AID 651754; calls by dose curve; note: % is set by controls: 0 for no effect and ±100 for the full control effect; nearly all actives have a fitted effect of over 35% in size). A digest of the protocol: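 In this qHTS format, a 1 hr compound treatment of HepG2 cells precedes Mito-MPS staining, and membrane potential is judged from aggregate (red) against monomer (green) fluorescence intensity.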
A short description of experiment [20]: qHTS assay for environmental chemicals that activate the Aryl hydrocarbon Receptor (AhR) signaling pathway (AID 651777). For activation: % of control where 0% means no effect. Note: nearly all actives have a fitted effect of over 15% in size. Note: potency is the fitted concentration of half-maximal effect. The conditions noted are these: 1A2-DRE human hepatoma cells, luciferase, 24 h; activation: stronger effect = higher value. An outline of the steps:
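Following a 24 hr incubation with test chemicals at 37 C and 5% CO2, 1A2-DRE human hepatoma cells received One-Glo reagent; after 30 min at room temperature, luciferase output reflected CYP1A2 induction via AhR.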

Chain of Retinoic acid receptor RXR-alpha (Homo sapiens) (P19793 whole entry, looked up): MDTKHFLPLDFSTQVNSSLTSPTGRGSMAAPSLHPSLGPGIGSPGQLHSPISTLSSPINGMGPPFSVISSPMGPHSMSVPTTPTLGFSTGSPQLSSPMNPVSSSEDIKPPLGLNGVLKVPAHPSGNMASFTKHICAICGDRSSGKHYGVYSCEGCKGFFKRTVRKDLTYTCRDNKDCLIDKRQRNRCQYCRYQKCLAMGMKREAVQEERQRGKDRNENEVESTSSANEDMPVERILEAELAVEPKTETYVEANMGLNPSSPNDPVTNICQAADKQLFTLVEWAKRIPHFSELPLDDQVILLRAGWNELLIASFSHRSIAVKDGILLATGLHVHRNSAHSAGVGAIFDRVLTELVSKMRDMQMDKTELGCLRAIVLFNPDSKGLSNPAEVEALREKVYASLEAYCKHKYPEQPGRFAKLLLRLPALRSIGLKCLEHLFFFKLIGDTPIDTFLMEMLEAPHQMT

Regarding `CCOc1ccc(N)cc1`, the Potency entry in [1], in experiment [2], in experiment [3], in experiment [4], in [5] and in experiment [6] was “inactive” throughout. Also, the Potency result in experiment [7], in experiment [8], in [9], in experiment [10], in [11] and in experiment [12] was “inactive” in each case. The Potency entry in experiment [13], in experiment [14], in experiment [15], in experiment [16] and in experiment [19] was “inactive” each time. Further, the max response in [17] was -4.66%; in experiment [18] it was -3.13% (inactive). In addition, in [20], the activation is 1.6% (inactive).

Take `c1ccc(OP(Oc2ccccc2)Oc2ccccc2)cc1`: the Potency entry in [1], in experiment [2], in experiment [3], in [4], in [5] and in experiment [6] was “inactive” in each case. In addition, the Potency result in experiment [7], in experiment [8], in experiment [9], in experiment [10], in experiment [11] and in experiment [12] was “inactive” in each case. For the same molecule, the Potency result in [13], in experiment [14], in experiment [15], in experiment [16] and in experiment [19] was “inactive” throughout. In addition, the max response in [17] was -3.76% and -10.6%; in experiment [18] it was 4.67% (inactive) and -4.17% (inactive). In addition, the activation in [20] is 0.234% (inactive) and -1.88% (inactive).

With `S=C=Nc1cccc2ccccc12`, the Potency entry in [1], in [2], in experiment [3], in experiment [4], in experiment [5] and in experiment [6] was “inactive” throughout. Further, the Potency result in experiment [7], in experiment [8], in experiment [9], in experiment [10], in [11] and in experiment [12] was “inactive” in each case. The Potency entry in experiment [13], in experiment [14], in [15] and in experiment [16] was “inactive” in each case. Also, the results for the max response in experiment [17] and in [18] were -0.704% and 3.59% (inactive), respectively. The Potency in [20] is 50.1 µM (active).

As for `Cc1cccc(C#N)c1`, the Potency entry in [1], in experiment [2], in experiment [3], in experiment [4], in experiment [5] and in experiment [6] was “inactive” throughout. Further, the Potency result in [7], in experiment [8], in [9], in experiment [10], in [11] and in experiment [12] was “inactive” each time. The Potency result in [13], in experiment [14], in [15], in experiment [16] and in [19] was “inactive” in each case. In addition, the max response in experiment [17] is 3.52%; in [18] it was 20.5% (inactive). The activation in experiment [20] was 2.06% (inactive).

Regarding `Cc1cccc([N+](=O)[O-])c1`, the Potency result in experiment [1], in experiment [2], in [3], in experiment [4], in experiment [5] and in experiment [6] was “inactive” each time. Also, the Potency result in experiment [7], in [8], in experiment [9], in [10], in [11] and in experiment [12] was “inactive” each time. The Potency result in experiment [13], in [14], in experiment [15], in experiment [16] and in experiment [19] was “inactive” throughout. Further, the max response was -5.54% and -8.46% in experiment [17]; 4.38% (inactive) and -23.2% (inactive) in experiment [18]. Also, the activation in experiment [20] is -1.15% (inactive) and 1.37% (inactive).

With `OCC(Br)CBr` (stereo not drawn), the Potency entry in experiment [1], in experiment [2], in experiment [3], in experiment [4], in experiment [5] and in experiment [6] was “inactive” in each case. The Potency entry in [7], in experiment [9], in experiment [10], in experiment [11], in experiment [12] and in [13] was “inactive” each time. The Potency result in experiment [14], in [15], in experiment [16] and in experiment [19] was “inactive” throughout. The max response in experiment [17] was -6.01%; in experiment [18], 1.29% (inactive). In experiment [20], the activation is -1.14% (inactive).
